Screening results as filed in PubChem.
NPC1 promoter act – activators of NPC1 promoter; Huh7 NPC1 promoter luciferase reporter, 24 h; Potency, µM (doses to about 9.22 µM), for the others: at the highest dose activation, actives largely listed as activators; actives 2.4% (n = 320,000); also: % of control where 0% means no effect; nearly all actives have a fitted effect of over 60% in size
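Stably transfected Huh7 (NPC1 promoter→luciferase), 1500 cells/well in Opti-MEM + 10% FBS, 2 h settle, then compound 24 h at 37 °C. Luminescence after 10 min with Amplite reagent.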
Rab9 promoter act – activates the Rab9 promoter. Potency, µM (titrated, usually from 9.22 µM), without a hit: at the top dose activation, negative = inhibition, most hits filed as activators. actives 2.8% (n = 320,000). Huh7 Rab9 promoter-luciferase reporter, luminescence, 24 h. AID 485297; also: % of control where 0% means no effect; nearly all actives have a fitted effect of over 60% in size
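Huh7 reporter line, Rab9 promoter upstream of luciferase. Compound exposure 24 h at 37 °C in reduced-serum medium with 10% FBS. Read-out: luminescence.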
FLuc modulator – counter-screen for miR-21 project: firefly luciferase inhibitors or activators | purified FLuc, Km substrates, luminescence inhibition | Potency, µM (series often up to 57.5 µM), without a hit: at the highest dose activity change, negative = inhibition, hits mostly inhibitors | actives 6.9% (n = 360,000) | AID 588342;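 also: plate controls were vehicle for no effect and reference inhibitor for full effect; nearly all actives have a fitted effect of over 55% in size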
Target sequence (P08659 whole entry, looked up): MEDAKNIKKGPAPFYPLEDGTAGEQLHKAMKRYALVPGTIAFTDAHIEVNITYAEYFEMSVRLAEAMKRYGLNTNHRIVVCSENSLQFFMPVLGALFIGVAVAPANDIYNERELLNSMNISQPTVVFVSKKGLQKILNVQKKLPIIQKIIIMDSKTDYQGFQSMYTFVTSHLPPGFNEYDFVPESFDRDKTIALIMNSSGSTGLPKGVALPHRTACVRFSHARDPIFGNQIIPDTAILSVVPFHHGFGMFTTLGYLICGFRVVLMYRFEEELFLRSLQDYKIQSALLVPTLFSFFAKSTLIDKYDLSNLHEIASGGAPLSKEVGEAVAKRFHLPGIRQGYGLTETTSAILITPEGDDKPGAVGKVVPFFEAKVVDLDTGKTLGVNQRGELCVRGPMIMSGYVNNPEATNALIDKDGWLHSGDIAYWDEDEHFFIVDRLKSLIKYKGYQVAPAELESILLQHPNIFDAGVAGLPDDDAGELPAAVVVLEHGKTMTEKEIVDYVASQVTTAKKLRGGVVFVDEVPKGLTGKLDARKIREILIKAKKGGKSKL
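Purified P. pyralis luciferase (10nM final) with 10uM D-luciferin and 10uM ATP (Km levels) in 50mM Tris acetate pH 7.5, 10mM Mg acetate, 0.01% Tween-20, 0.05% BSA; qHTS 6-point titration, ~60 µM downward; luminescence read.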
KinaseGlo FLuc – Kinase-Glo luciferase inhibition (counter-screen) | actives 0.28% (n = 200,000) | Kinase-Glo luciferase, ATP luminescence, 8 min | AID 1379 | Potency, µM (top dose mostly 38.3 µM), without a hit: at the highest dose activity change, negative = inhibition, hits mostly inhibitors | Q27757; also: % is scaled to controls: 0 for no effect and ±100 for the full control effect; nearly all actives have a fitted effect of over 60% in size
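Luminescence was the read-out, taken after 8-minute incubation at ambient temperature. Luciferase turned over luciferin with 10 uM ATP in imidazole pH 7.2 buffer containing KCl, MgCl2, Tween 20 and BSA.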
ELG1 genotoxic – induces genotoxicity in HEK293T cells with luciferase-tagged ELG1; actives 1.3% (n = 330,000); HEK293T ELG1-luciferase reporter, luminescence, 16 h; Potency, µM (highest dose often 46 µM), inactives show at the top dose activity change, positive = activation, most hits filed as activators; also: % of control where 0% means no effect; nearly all actives have a fitted effect of over 60% in size
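HEK293T cells expressing luciferase-tagged ELG1 were treated with compound or DMSO for 16 hr at 37°C. Luciferase activity was then read after 30 min with ONE-Glo at room temperature; rising signal flags genetic stress.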
SMN2 splice up – increases expression of the SMN2 splice variant; HEK293 SMN2-luciferase splicing reporter, luminescence, 30-36 h; Potency, µM (titrated, usually from 46.1 µM), inactives show at the top dose activity change, positive = activation, hits mostly activators; actives 2.8% (n = 210,000); AID 1458; also: % of control where 0% means no effect; nearly all actives have a fitted effect of over 55% in size
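HEK293 cells carry an SMN2 minigene-luciferase reporter in which exon 7 inclusion puts luciferase in frame. Cells were seeded at 2000 cells/well, attached for 10-12 hours, then exposed to compounds for 30-36 hours at 37C before ONE-Glo luminescence.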
Numbers without * were called inactive; ? = inconclusive; nt = no result given; [ ] = another dose, or the depositor's remark. In the library only some 7.4% were active in any assay of this set; here they are far more common. Calls follow the shape of the dose curve; as a rule, active = well fitted curve in the direction sought with a large enough effect; inconclusive = small, poorly fitted or top-dose-only effect, or another doubt; inactive = no such curve, though single readings can be large; an effect the other way counts as inactive or inconclusive. Potency is read from the fitted curve at half-maximal effect.

SMILES	NPC1 promoter act	Rab9 promoter act	FLuc modulator	KinaseGlo FLuc	ELG1 genotoxic	SMN2 splice up
CC1CCCN(C(=O)CSc2nnc(-c3cccs3)o2)C1 (stereo not given)	2.5µM*	3.5µM*	21µM*	nt	?	nt
COCCn1c(C)cc(C(=O)CSc2ccc(NC(C)=O)cc2)c1C	?	2µM*	?	-3%	?	-42%
O=C(Nc1cccc(C(F)(F)F)c1)Nc1cccs1	nt	nt	12µM*	nt	nt	5%
COc1cc2c(cc1OC)C(COc1ccc3c(C)cc(=O)oc3c1)N(C(=O)Cc1ccc(F)cc1)CC2 (stereo not given)	nt	nt	-2%	nt	nt	-6%
Brc1ccccc1-c1nc(-c2ccccc2)no1	27%	3.5µM*	0.95µM*	-25%	?	4µM*
COc1cc2nc(SCC(=O)Nc3ccccc3C)n3nc(CCn4c(C)nc5ccccc54)nc3c2cc1OC	nt	nt	-5%	nt	nt	-2%
Cc1ccc(NC(=O)O/N=C/c2ccc(Br)cc2)cc1	1%	0%	?	nt	3%	nt
COCc1nnc(NC(=O)c2cccc(NC(=O)c3ccccc3)c2)s1	13%	16%	19µM*	nt	-1%	nt
COc1ccccc1C1C(C(=O)Nc2ccccc2)=C(C)Nc2nc(-c3ccccc3)nn21 (stereo not given)	nt	nt	5%	nt	nt	-9%
CN(C)c1nc(N)nc(-c2nc3ccccc3s2)n1	8%	?	?	-7%	3.3µM*	8.9µM*
Cc1cccnc1NC(=O)COc1ccc2oc3c(c2c1)CCCC3	-1%	4%	?	1%	2%	-12%
O=C(NNc1ncnc2c1cnn2-c1ccc(F)cc1)c1ccco1	3%	11%	-16%	nt	10%	nt
COC(=O)c1ccc(NC(=O)CSc2n[nH]c(CC(C)C)n2)cc1	nt	nt	-11%	nt	nt	-3%
CC(C)(C)NC(=O)Nc1ccc2nccnc2c1	3.5µM*	3.5µM*	24µM*	-6%	?	?
Cc1onc(C(=O)Nc2sc3c(c2C#N)CCCC3)c1[N+](=O)[O-]	3%	?	13µM*	0%	7%	nt
COc1cc(-c2ccno2)ccc1S(=O)(=O)N1CCN(c2cccc(Cl)c2)CC1	nt	nt	-1%	nt	nt	nt
COc1ccccc1Nc1nc2ccccc2n1C	?	2.8µM*	15µM*	-8%	?	11µM*
COC(=O)CC1C(=O)NCCN1Cc1cn(-c2ccc(C)cc2)nc1-c1cccc(C)c1 (stereo not given)	2%	-3%	17µM*	1%	-3%	nt
Cc1cc(C)cc(-n2c(SCC(N)=O)nc3c([nH]c4ccccc43)c2=O)c1	nt	nt	0%	nt	nt	nt
CCOc1ccc(CNC(=O)c2cccn2-c2nnc(N3CCCCC3)s2)cc1OC	nt	nt	-9%	nt	nt	nt
CCOC(=O)C(C)N1C(=O)S/C(=C/c2cc(C)n(-c3ccccn3)c2C)C1=O (stereo not given)	2.5µM*	2.2µM*	8.5µM*	-3%	?	29%
COc1cccc(/C=N/NC(=O)c2cccs2)c1	?	2.8µM*	5.4µM*	nt	21µM*	nt
O=C(NCCO)c1ccc2c3n(nc2c1)-c1ccc(Cl)cc1CO3	2µM*	3.5µM*	6µM*	nt	?	nt
O=C(CCNC(=O)c1ccc([N+](=O)[O-])cc1)NCCC1=CCCCC1	-5%	-3%	-2%	nt	-3%	nt
C[C@@H]1CC2C3CCC4=CC(=O)C=CC4(C)[C@@]3(F)[C@@H](O)CC2(C)[C@@]1(O)C(=O)CO (stereo not given in full)	nt	nt	nt	4%[39.9 µM]	nt	nt
Nc1ccc2nc(-c3cccc(-c4nc5ccc(N)cc5[nH]4)n3)[nH]c2c1	1%	3%	9.5µM*	nt	-4%	nt
Oc1c(Br)cc(Br)cc1/C=N/NC(=S)N[C@H]1CC2C=CC1C2 (stereo not given in full)	1%	-4%	-18%	nt	-5%	nt
